Assay [1] in a line: antimalarial activity against Dd2 strain (AID 2302;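 active means growth inhibition above 50% at the single 2 µM test dose, taken to imply half-maximal potency below 2 µM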;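 further: 0% = DMSO untreated growth and 100% = chloroquine plus artemisinin killed control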). The conditions noted are these: P. falciparum Dd2 in RBCs, LDH growth readout, 72 h; at 2 µM; stronger effect = higher value.
The nature of assay [2]: human hepatoma cell viability loss – ATP luminescence, cytotoxicity control for P. falciparum antimalarial project, primary screen (AID 2303;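 active means inhibition above 50%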;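 further: 0% = DMSO wells and 100% = digitonin-killed cells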). The conditions noted are these: HepG2 viability, 24-48 h, at 10 µM, stronger effect = higher value.
For assay [3], the target named is L-lactate dehydrogenase (Plasmodium falciparum (isolate CDC / Honduras)) (UniProt Q27743). As to the kind of experiment: PfLDH activity inhibition – cell lysate, 3D7 strain, counter-screen for P. falciparum growth inhibition project (AID 2304).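 Further: 0% = vehicle and 100% = reference inhibitor.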 To be noted: P. falciparum 3D7 crude extract, LDH APAD/NBT absorbance; at 2 µM; stronger effect = higher value. In general terms: A counterscreen serves to expose hits that act by an unwanted route or on another target.
Chain of L-lactate dehydrogenase (Plasmodium falciparum (isolate CDC / Honduras)) (Q27743 whole entry, looked up): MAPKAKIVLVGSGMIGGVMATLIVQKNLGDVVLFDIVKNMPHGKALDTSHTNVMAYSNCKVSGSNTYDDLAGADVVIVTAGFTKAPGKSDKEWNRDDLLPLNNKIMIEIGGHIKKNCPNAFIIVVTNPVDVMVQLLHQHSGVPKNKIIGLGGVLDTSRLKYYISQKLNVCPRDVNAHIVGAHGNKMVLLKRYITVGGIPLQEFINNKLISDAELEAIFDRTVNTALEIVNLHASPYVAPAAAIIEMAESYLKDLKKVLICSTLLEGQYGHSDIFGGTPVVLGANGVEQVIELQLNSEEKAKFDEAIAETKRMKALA

Assay [4] can be described thus: inhibition of 3D7 malaria parasite growth – strain 3D7 (AID 2306).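 Further: 0% = DMSO wells and 100% = chloroquine plus artemisinin control wells.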 To be noted: P. falciparum 3D7 erythrocytic growth, LDH absorbance, 72 h; at 2 µM; stronger effect = higher value.
For assay [5], the target named is Calcium-dependent protein kinase 1 (Plasmodium falciparum (isolate 3D7)) (UniProt P62344). Nature of the assay: PfCDPK1 kinase inhibitors, biochemical, TCAMS library (AID 1159585; cut-off not given, nearly all actives have IC50 up to about 0.98 µM;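 further: inhibitors leave more ATP so luminescence rises with inhibition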). The conditions noted are these: recombinant PfCDPK1, Kinase-Glo ATP depletion luminescence. For orientation: Kinase-Glo measures the ATP left after a reaction by luminescence.
Chain of Calcium-dependent protein kinase 1 (Plasmodium falciparum (isolate 3D7)) (P62344 whole entry, looked up): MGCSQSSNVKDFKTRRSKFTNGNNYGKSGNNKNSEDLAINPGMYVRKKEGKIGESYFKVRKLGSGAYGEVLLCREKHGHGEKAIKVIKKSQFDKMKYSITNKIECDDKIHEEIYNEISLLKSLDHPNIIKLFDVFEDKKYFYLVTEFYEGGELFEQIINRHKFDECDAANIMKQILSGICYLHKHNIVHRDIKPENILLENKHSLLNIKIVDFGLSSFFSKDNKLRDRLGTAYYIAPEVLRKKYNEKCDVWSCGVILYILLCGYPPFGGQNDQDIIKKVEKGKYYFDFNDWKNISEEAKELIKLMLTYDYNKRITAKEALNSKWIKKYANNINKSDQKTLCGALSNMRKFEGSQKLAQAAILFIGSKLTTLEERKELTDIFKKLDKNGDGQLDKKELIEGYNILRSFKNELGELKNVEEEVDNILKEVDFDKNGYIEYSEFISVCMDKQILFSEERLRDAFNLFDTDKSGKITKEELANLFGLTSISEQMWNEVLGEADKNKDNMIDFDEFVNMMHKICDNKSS
Assay [6] deals with Plasmodium falciparum protein kinase 6 (PK6, PF3D7_1337100) (UniProt Q8IDW1). As to the kind of experiment: PfPK6 kinase inhibitors, biochemical, TCAMS library (AID 1159586). The conditions noted are these: recombinant PfPK6, Kinase-Glo ATP depletion luminescence.
Chain of Plasmodium falciparum protein kinase 6 (PK6, PF3D7_1337100) (Q8IDW1 1-305): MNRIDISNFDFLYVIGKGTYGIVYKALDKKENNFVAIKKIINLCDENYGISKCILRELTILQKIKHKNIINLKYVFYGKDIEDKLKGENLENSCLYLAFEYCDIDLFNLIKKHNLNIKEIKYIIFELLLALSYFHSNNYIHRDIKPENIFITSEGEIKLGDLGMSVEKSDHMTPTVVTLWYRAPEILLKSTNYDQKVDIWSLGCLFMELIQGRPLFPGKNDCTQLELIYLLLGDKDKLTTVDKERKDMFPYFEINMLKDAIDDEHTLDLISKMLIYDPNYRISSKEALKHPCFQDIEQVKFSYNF
The target of assay [7] is Protein kinase 7 (PK7), Plasmodium falciparum 3D7 (PF3D7_0213400) (UniProt Q7YTF7). As to the kind of experiment: inhibition of Plasmodium PK7 catalytic activity – biochemical, TCAMS antimalarial set, Kinase-Glo luminescence (AID 1159587). The conditions noted are these: recombinant PfPK7, Kinase-Glo ATP depletion luminescence.
Chain of Protein kinase 7 (PK7), Plasmodium falciparum 3D7 (PF3D7_0213400) (Q7YTF7 1-343): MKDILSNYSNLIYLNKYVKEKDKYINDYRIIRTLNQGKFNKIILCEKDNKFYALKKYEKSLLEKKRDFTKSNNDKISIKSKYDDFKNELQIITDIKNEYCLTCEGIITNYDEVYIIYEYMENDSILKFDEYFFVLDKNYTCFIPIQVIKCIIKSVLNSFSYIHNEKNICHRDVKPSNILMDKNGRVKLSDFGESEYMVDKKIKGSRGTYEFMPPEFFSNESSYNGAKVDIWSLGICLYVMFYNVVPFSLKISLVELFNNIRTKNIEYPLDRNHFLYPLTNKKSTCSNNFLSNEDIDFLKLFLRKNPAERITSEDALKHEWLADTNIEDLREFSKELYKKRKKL
Assay [8] deals with Calcium-dependent protein kinase 4 (Plasmodium falciparum (isolate 3D7)) (UniProt Q8IBS5). Nature of the assay: PfCDPK4 kinase inhibitors, biochemical, TCAMS library (AID 1159588; cut-off not given, nearly all actives have IC50 up to about 0.91 µM). The conditions noted are these: recombinant PfCDPK4, Kinase-Glo ATP depletion luminescence.
Chain of Calcium-dependent protein kinase 4 (Plasmodium falciparum (isolate 3D7)) (Q8IBS5 whole entry, looked up): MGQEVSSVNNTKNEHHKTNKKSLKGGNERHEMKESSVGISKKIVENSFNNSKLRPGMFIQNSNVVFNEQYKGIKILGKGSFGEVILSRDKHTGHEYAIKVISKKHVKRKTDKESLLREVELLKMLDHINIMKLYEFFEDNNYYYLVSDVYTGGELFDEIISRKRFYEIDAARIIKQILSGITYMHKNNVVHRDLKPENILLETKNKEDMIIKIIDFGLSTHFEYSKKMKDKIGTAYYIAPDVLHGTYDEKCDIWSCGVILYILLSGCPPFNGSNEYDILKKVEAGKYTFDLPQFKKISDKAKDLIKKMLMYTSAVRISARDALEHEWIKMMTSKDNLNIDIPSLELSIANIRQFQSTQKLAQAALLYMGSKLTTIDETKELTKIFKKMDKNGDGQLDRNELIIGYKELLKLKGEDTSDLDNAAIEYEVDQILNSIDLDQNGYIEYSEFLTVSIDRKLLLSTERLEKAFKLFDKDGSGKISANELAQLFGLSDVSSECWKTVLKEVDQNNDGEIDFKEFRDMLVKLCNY

Values without a mark were called inactive. For some of these results: Measured potencies and affinities stand elsewhere. The source made the active and inactive calls. Unless noted, how the calls were made is not given here.

One may read the inhibition as the relative decrease from the control value, in per cent. Consider `CC(CCCCC(=O)Nc1ccc(CC(C)NCCc2cccc(Cl)c2)cc1)NCCc1cccc(Cl)c1` (stereo not given), for which the growth inhibition in assay [1] was -1%; in assay [4], 91% (active). Moreover, the figures for the inhibition in assay [2] and in assay [3] were 28% and -1%, respectively. Moreover, the result in assay [5], in assay [6], in assay [7] and in assay [8] was inactive.

Consider `Cc1[nH]c2ccccc2c1CC1CCN(CC2CCN(C(=O)/C=C/c3ccc(Cl)c(Cl)c3)CC2)CC1`, for which the growth inhibition was 14% in assay [1] and 92% (active) in assay [4]. The inhibition was 34% in assay [2] and -3% in assay [3]. Also, the outcome in assay [5], in assay [6], in assay [7] and in assay [8] was inactive.

On to `COc1cc(C(=O)N2[C@@H](c3nccs3)[C@@H](C(=O)N(OC)C(C)c3ccccc3)C[C@@]2(CC(C)C)C(=O)OC(C)(C)C)ccc1C(C)(C)C` (stereo not given in full), for which the growth inhibition in assay [1] and in assay [4] was 92% (active) each time. The inhibition in assay [2] is 12%; in assay [3], 5%. Also, the result in assay [5], in assay [6], in assay [7] and in assay [8] was inactive.

With `CCCCNC(=O)c1[nH]c2c(NC(=O)COc3ccccc3)cccc2c1-c1cccc(NC(=O)C(N)CO)c1` (stereo not given), the values for the growth inhibition in assay [1] and in assay [4] were -3% and 87% (active), respectively. The inhibition in assay [2] was 11%; in assay [3], -3%. Also, the outcome in assay [5], in assay [6], in assay [7] and in assay [8] was inactive.

As to `Cc1[nH]c(C)c(-c2ccc(-c3cccc(Cl)c3)nc2)c(=O)c1Br`, the growth inhibition in assay [1] and in assay [4] was 96% (active) throughout. Moreover, the values for the inhibition in assay [2] and in assay [3] were 10% and 3%, respectively. The outcome in assay [5], in assay [6], in assay [7] and in assay [8] was inactive.

As to `CCN(CC)c1ccc(C=CC(=O)NCCN2CCC(N(C)C3CCCCC3C)CC2)cc1` (stereo not given), the growth inhibition in assay [1] is 18%; in assay [4] it was 88% (active). Moreover, the inhibition is 29% in assay [2] and -3% in assay [3]. Besides, the outcome in assay [5], in assay [6], in assay [7] and in assay [8] was inactive.

In the case of `Fc1ccc2[nH]c3c(NCCN4CCCCC4)ncnc3c2c1`, the values for the growth inhibition in assay [1] and in assay [4] were 44% and 99% (active), respectively. Also, the inhibition was 24% in assay [2] and 0% in assay [3]. For the same compound, the outcome in assay [5], in assay [6], in assay [7] and in assay [8] was inactive.

With `NCC1CCCN1Cc1cccc(-c2ccc(-c3nc4ccc(C(F)(F)F)cc4[nH]3)cc2)c1` (stereo not given), the growth inhibition was 95% (active) in assay [1] and 100% (active) in assay [4]. Moreover, the inhibition in assay [2] was 20%; in assay [3], 0%. In addition, the outcome in assay [5], in assay [6], in assay [7] and in assay [8] was inactive.

Take `CCc1ccc(C2CCN(CCCCNC(=O)c3ccc(-c4ccc(C(F)(F)F)cc4)cc3)CC2)c(OCCO)c1`: the growth inhibition in assay [1] is 69% (active); in assay [4], 101% (active). Moreover, the values for the inhibition in assay [2] and in assay [3] were 82% (active) and -6%, respectively. In addition, the outcome in assay [5], in assay [6], in assay [7] and in assay [8] was inactive.

As to `Cc1nc(N)nc(N)c1CCCOc1ccc(Br)cc1`, the growth inhibition in assay [1] is 5%; in assay [4] it was 97% (active). For the same compound, the figures for the inhibition in assay [2] and in assay [3] were 30% and 1%, respectively. For the same compound, the outcome in assay [5], in assay [6], in assay [7] and in assay [8] was inactive.

For the compound `COc1cc2nc(Nc3ccc4c(c3)OCCO4)nc(N)c2cc1OC`, the figures for the growth inhibition in assay [1] and in assay [4] were 80% (active) and 101% (active), respectively. The inhibition in assay [2] is 13%; in assay [3] it was -3%. For the same compound, the result in assay [5], in assay [6], in assay [7] and in assay [8] was inactive.

Consider `CCC(COCc1ccc(Cl)cc1)N(C)CCN(C)C(CC)COCc1ccc(Cl)cc1` (stereo not given), for which the growth inhibition in assay [1] is 78% (active); in assay [4], 95% (active). In addition, the inhibition in assay [2] is 89% (active); in assay [3], -5%. Moreover, the outcome in assay [5], in assay [6], in assay [7] and in assay [8] was inactive.

For the compound `CN(CCN)Cc1ccc(-c2ccc(-c3nc4ccc(F)cc4[nH]3)s2)cc1`, the growth inhibition in assay [1] was 81% (active); in assay [4], 96% (active). Also, the inhibition in assay [2] is 31%; in assay [3], -1%. Moreover, the outcome in assay [5], in assay [6], in assay [7] and in assay [8] was inactive.

As to `CC1N=C(N)N=C(N)N1OCc1ccccc1` (stereo not given), the growth inhibition in assay [1] is 72% (active); in assay [4] it was 94% (active). In addition, the inhibition is 62% (active) in assay [2] and 7% in assay [3]. Moreover, the result in assay [5], in assay [6], in assay [7] and in assay [8] was inactive.

In the case of `FC(F)(F)c1cccc2c(NN=Cc3ccccc3)ccnc12`, the growth inhibition in assay [1] was 90% (active); in assay [4] it was 101% (active). Moreover, the inhibition was 10% in assay [2] and -4% in assay [3]. The result in assay [5], in assay [6], in assay [7] and in assay [8] was inactive.

Regarding `N#Cc1ccc(NC(=O)Nc2ccc3c(c2)CCN(C2CCC2)CC3)cc1`, the growth inhibition was 11% in assay [1] and 96% (active) in assay [4]. Moreover, the inhibition in assay [2] is 6%; in assay [3], -8%. For the same compound, the outcome in assay [5], in assay [6], in assay [7] and in assay [8] was inactive.

Consider `Cc1ccc(CNC(=O)[C@H](Cc2ccccc2)Nc2cc(C)nc(NCCc3ccc(F)cc3)n2)cc1`, for which the growth inhibition was 22% in assay [1] and 98% (active) in assay [4]. The inhibition is 10% in assay [2] and -3% in assay [3]. The result in assay [5], in assay [6], in assay [7] and in assay [8] was inactive.

For the compound `CCCCCCCCS(=O)(=O)NCCCC1CCN(CCCCCNC(=O)C=Cc2ccc(Cl)c(Cl)c2)CC1`, the growth inhibition in assay [1] is 26%; in assay [4], 91% (active). The inhibition was 100% (active) in assay [2] and 6% in assay [3]. Moreover, the result in assay [5], in assay [6], in assay [7] and in assay [8] was inactive.

For `COc1cc(Cc2cnc(N)nc2N)cc(OCCNC(=O)OCc2ccccc2)c1OC`, the growth inhibition is -3% in assay [1] and 93% (active) in assay [4]. In addition, the inhibition was 6% in assay [2] and 4% in assay [3]. The outcome in assay [5], in assay [6], in assay [7] and in assay [8] was inactive.

On to `COc1ccc2ccccc2c1C=NNc1cc(C)nc2c(C)cccc12`, for which the growth inhibition was 94% (active) in assay [1] and 102% (active) in assay [4]. Besides, the inhibition in assay [2] is -3%; in assay [3], -4%. In addition, the outcome in assay [5], in assay [6], in assay [7] and in assay [8] was inactive.

Values taken from PubChem BioAssay.
